Assay results: PubChem BioAssay

What follows are molecules tested against Nuclear receptor coactivator 1 (Homo sapiens) (UniProt Q15788) (assay: SRC1 coactivator transcriptional activity inhibitors, confirmation, cell-based, luminescence, quadruplicate (AID 588820;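 note: 0% = DMSO wells and 100% = gossypol 36 µM treated wells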)). Details: HEK293 GAL4-SRC1 luciferase reporter, at 3.6 µM, stronger effect = higher value;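 active = mean inhibition above 46.68%, the untreated control wells mean plus 3 SD; inactive = the rest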.
Nuclear receptor coactivator 1 (Homo sapiens), sequence (Q15788 whole entry, looked up, the tested form may be a part): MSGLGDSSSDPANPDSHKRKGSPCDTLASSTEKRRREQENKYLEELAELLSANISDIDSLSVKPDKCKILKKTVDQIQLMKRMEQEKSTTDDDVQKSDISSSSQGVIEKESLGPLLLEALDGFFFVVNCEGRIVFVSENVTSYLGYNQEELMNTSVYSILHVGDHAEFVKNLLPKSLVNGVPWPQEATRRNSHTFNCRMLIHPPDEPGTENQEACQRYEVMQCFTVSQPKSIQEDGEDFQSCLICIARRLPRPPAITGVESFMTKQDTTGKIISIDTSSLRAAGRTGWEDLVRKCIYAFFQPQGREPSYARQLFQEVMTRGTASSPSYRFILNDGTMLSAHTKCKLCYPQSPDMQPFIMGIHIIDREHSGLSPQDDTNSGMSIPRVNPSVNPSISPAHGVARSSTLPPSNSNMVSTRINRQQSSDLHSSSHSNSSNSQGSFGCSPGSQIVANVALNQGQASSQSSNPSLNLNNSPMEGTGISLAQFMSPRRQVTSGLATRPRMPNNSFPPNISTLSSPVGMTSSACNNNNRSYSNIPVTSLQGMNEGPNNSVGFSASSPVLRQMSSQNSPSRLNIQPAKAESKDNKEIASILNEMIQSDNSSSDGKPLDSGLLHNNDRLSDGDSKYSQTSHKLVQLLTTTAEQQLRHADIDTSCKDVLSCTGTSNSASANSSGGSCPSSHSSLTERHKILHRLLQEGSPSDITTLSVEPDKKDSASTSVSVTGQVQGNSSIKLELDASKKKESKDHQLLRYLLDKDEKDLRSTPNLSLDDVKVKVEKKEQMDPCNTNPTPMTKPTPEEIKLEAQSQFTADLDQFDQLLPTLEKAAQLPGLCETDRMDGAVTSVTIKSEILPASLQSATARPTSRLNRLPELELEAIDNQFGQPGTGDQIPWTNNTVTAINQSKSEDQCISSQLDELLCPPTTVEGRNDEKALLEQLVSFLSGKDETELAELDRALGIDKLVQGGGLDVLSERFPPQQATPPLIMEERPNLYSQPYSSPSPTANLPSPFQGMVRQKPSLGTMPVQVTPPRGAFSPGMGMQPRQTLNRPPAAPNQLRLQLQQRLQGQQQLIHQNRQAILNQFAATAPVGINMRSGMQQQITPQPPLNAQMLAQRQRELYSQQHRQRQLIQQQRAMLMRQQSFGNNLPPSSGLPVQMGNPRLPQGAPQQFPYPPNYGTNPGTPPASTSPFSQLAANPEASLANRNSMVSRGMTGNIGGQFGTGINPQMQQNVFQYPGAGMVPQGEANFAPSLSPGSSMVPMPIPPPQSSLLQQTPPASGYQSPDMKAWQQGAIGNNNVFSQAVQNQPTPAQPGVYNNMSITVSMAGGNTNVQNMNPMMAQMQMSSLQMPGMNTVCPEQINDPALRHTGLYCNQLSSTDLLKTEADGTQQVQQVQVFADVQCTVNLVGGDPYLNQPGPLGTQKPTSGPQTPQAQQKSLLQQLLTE

inhibition, inactive:
CC(=O)/C(=C/c1ccccc1)C(=O)Nc1ccccc1C 5.97%
CC1CN(c2nc3ccccc3nc2SCC(=O)Nc2cccc(C(F)(F)F)c2)CC(C)O1 (stereo not given) -15.1%
NS(=O)(=O)c1ccc(CCNC(=O)c2ccc(C#CC3(O)CCCCC3)cc2)cc1 -44%
CCOC(=O)CNC(c1ccccc1)c1cc(Br)ccc1NC(C)=O (stereo not given) -0.66%
O=C(NC1CCCC1)C(c1ccccc1)N(Cc1ccco1)C(=O)Cc1cccs1 (stereo not given) 17.7%
COc1ccc(OC)c(NC(=O)c2cc(-c3c(C)cc(C)cc3O)n[nH]2)c1 11.1%
CCN(CC)S(=O)(=O)c1cc(NC(=O)C2CCN(c3ncnc4sc(C)c(C)c34)CC2)ccc1Cl 3.49%
Cc1ccc2cc3cc(C(=O)NCc4ccco4)oc3nc2c1 -10%
CN(CC(=O)Nc1ccc(Cl)c(C(F)(F)F)c1)C(=O)C1CC(=O)N(c2ccc3c(c2)OCCO3)C1 (stereo not given) 17.4%
Cc1cc(NCc2cccnc2)no1 -7.64%
COc1ccc(-c2csc3ncnc(N4CCN(CCO)CC4)c23)cc1 0.84%
CN1OC[C@@H]2CN(C(=S)NCCc3ccccc3)[C@H](c3ccc(-n4ccnc4)cc3)C[C@@H]21 -1.96%
COc1ccc(CCn2c(-c3ccco3)nc3ccccc3c2=O)cc1OC -30.6%
CN1CCN(C(=O)CCN2C(=O)/C(=C/c3cccc(Br)c3)SC2=S)CC1 10.7%
COc1ccc(C(C(=O)NCC2CCCO2)N(Cc2cccs2)C(=O)c2snc(C(N)=O)c2N)cc1 (stereo not given) -52.6%
